Potency data for 18 molecules are collected here from PubChem BioAssay (NCATS).

Values joined by “and” are separate entries in the source; they are usually repeats but may differ in a detail not shown here. Identical values can stand only once. Records with an inconclusive call do not appear. Active and inactive are the calls of the source. Calls come from the whole dose curve; as a rule, active = well fitted curve in the direction sought with a large enough effect; inconclusive = small, poorly fitted or top-dose-only effect, or another doubt; inactive = no such curve, though single readings can be large; an effect the other way counts as inactive or inconclusive.

Experiment [1] in a line: BET inhibitor-based combinations targeting novel dependencies in MECOM-rearranged (r) AML: OCI-AML3 cell line (AID 2202232). Note: nearly all actives have a fitted effect of over 35% in size. Conditions: Potency: OCI-AML3 viability. The procedure, abridged: (§1)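 500 cells/well; 11-pt dose curve; 48 h, standard incubator; CellTiter-Glo luminescence after 15 min RT; DMSO/empty-well normalization; AUC plus Z-AUC (mean-centered within each line).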

The nature of experiment [2]: BET inhibitor-based combinations targeting novel dependencies in MECOM-rearranged (r) AML: MV-4-11 cell line (AID 2202233). Note: nearly all actives have a fitted effect of over 45% in size. The procedure, abridged:
(§2)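 Cells were plated at 500 per well and exposed to each drug across an 11-point dose range for 48 hr at standard incubator conditions. Viability was read by CellTiter-Glo luminescence, and activity was expressed as AUC and per-cell-line Z-transformed AUC.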

Experiment [3] is described as follows: BET inhibitor-based combinations targeting novel dependencies in MECOM-rearranged (r) AML: HNT-34 cell line (AID 2202234). Note: nearly all actives have a fitted effect of over 35% in size. The procedure, abridged:
as §2

Experiment [4] is described as follows: BET inhibitor-based combinations targeting novel dependencies in MECOM-rearranged (r) AML: UCSD-AML1 cell line (AID 2202235). Note: nearly all actives have a fitted effect of over 40% in size. The procedure, abridged:
as §2

Experiment [5] can be described thus: BET inhibitor-based combinations targeting novel dependencies in MECOM-rearranged (r) AML: AML-191 cell line (AID 2202236; note: nearly all actives have a fitted effect of over 35% in size). The procedure, abridged:
as §1

The nature of experiment [6]: BET inhibitor-based combinations targeting novel dependencies in MECOM-rearranged (r) AML: AML-194 cell line (AID 2202237; note: nearly all actives have a fitted effect of over 40% in size). The procedure, abridged:
as §1
Potency is the fitted concentration of half-maximal effect.

Turning to `N#Cc1ccc(Cn2cncc2CN2CCN(c3cccc(Cl)c3)C(=O)C2)cc1`, the Potency in experiment [1] was 2.95 µM (active); in experiment [2], 7.42 µM (active); in experiment [3], 1.66 µM (active); in experiment [4], 3.72 µM (active).

Turning to `CC(=O)O[C@@]12CO[C@@H]1C[C@H](O)[C@@]1(C)C(=O)[C@H](O)C3=C(C)[C@@H](OC(=O)[C@H](O)[C@@H](NC(=O)OC(C)(C)C)c4ccccc4)C[C@@](O)([C@@H](OC(=O)c4ccccc4)[C@H]21)C3(C)C`, the Potency in experiment [1] was 0.0033 µM (active); in experiment [2] it was 0.0042 µM (active); in experiment [3], 0.0037 µM (active); in experiment [4], 0.0047 µM (active); in experiment [5] it was 0.0132 µM (active); in experiment [6], 0.0148 µM (active).

On to `CC(C)Oc1ccc(-c2nn([C@@H](C)c3oc4ccc(F)cc4c(=O)c3-c3cccc(F)c3)c3ncnc(N)c23)cc1F`, for which the Potency in experiment [1] was 11.8 µM (active); in experiment [2], 16.6 µM (active); in experiment [3], 20.9 µM (active). Besides, the Potency entry in experiment [4] was “inactive”.

Turning to `Cc1c(-c2c(-c3ccc(F)o3)sc3ncnc(O[C@@H](Cc4ccccc4OCc4ccnn4CC(F)(F)F)C(=O)O)c23)ccc(OCCN2CCN(C)CC2)c1Cl`, the Potency in experiment [1] was 0.296 µM (active); in experiment [2], 0.0235 µM (active); in experiment [3], 0.332 µM (active); in experiment [4], 1.32 µM (active); in experiment [5], 5.25 µM (active); in experiment [6] it was 4.68 µM (active).

Turning to `NC(=O)c1nc(F)c[nH]c1=O`, the Potency result in experiment [1], in experiment [2], in experiment [3], in experiment [4], in experiment [5] and in experiment [6] was “inactive” in each case.

Consider `CN(C)CCCOc1ccc(-c2ccc3ncc4c(c3c2)n(C2CCOCC2)c(=O)n4C)cn1`, for which the figures for the Potency in experiment [1], in experiment [2] and in experiment [3] were 7.23 µM (active), 4.07 µM (active) and 2.57 µM (active), respectively.

Take `O=C(Nc1cc(Oc2cc(F)c(NC(=O)C3(C(=O)Nc4ccc(F)cc4)CC3)cc2F)ccn1)C1CC1`: the Potency in experiment [1] is 11.8 µM (active); in experiment [2] it was 0.235 µM (active); in experiment [3] it was 7.42 µM (active); in experiment [4], 14.8 µM (active); in experiment [5] it was 16.6 µM (active); in experiment [6], 14.8 µM (active).

As for `C=CCNC1=C2C[C@@H](C)C[C@H](OC)[C@H](O)[C@@H](C)/C=C(\C)[C@H](OC(N)=O)[C@@H](OC)/C=C\C=C(/C)C(=O)NC(=CC1=O)C2=O`, the Potency was 10.5 µM (active) in experiment [1]; 1.86 µM (active) in experiment [2]; 11.8 µM (active) in experiment [3]; 10.5 µM (active) in experiment [4]; 18.6 µM (active) in experiment [5]; 16.6 µM (active) in experiment [6].

As for `CC1(C)CCC2(CC1)N[C@@H](C(=O)N[C@@H]1CC[C@@H](C(N)=O)OC1)[C@H](c1ccnc(Cl)c1F)[C@]21C(=O)Nc2cc(Cl)ccc21`, the Potency is 0.715 µM (active) in experiment [1]; 0.0715 µM (active) in experiment [2]; 0.16 µM (active) in experiment [3]; 0.201 µM (active) in experiment [4]; 0.358 µM (active) in experiment [5]; 0.637 µM (active) in experiment [6].

Regarding `COC1(c2sc3c(N4CCOCC4)nc(-c4cnc(N)nc4)nc3c2C)COC1`, the Potency was 0.525 µM (active) in experiment [1], 0.59 µM (active) in experiment [2], 0.468 µM (active) in experiment [3] and 0.186 µM (active) in experiment [4].

Consider `CC(C)n1c(/C=C/[C@H](O)C[C@H](O)CC(=O)O)c(-c2ccc(F)cc2)c2ccccc21`, for which the Potency in experiment [1] was 3.32 µM (active); in experiment [2], 11.8 µM (active); in experiment [3] it was 8.33 µM (active); in experiment [4], 11.8 µM (active).

With `Cc1cc(C)c(CNC(=O)c2cc(-c3ccc(N4CCN(C)CC4)nc3)cc3c2c(C)cn3C(C)C)c(=O)[nH]1`, the Potency is 18.6 µM (active) in experiment [1]; 23.5 µM (active) and 20.9 µM (active) in experiment [2]; 23.5 µM (active) in experiment [3]. Moreover, in experiment [4], the Potency result was “inactive”.

Consider `C[C@@H]1Cc2c([nH]c3ccccc23)[C@@H](c2c(F)cc(/C=C/C(=O)O)cc2F)N1CC(C)(C)F`, for which the Potency entry in experiment [1], in experiment [2], in experiment [3], in experiment [4], in experiment [5] and in experiment [6] was “inactive” each time.

`CCCN(CCC)C(=O)C1=Cc2ccc(-c3ccc(C(=O)N4CCCC4)cc3)cc2N=C(N)C1`: the Potency in experiment [1] is 16.6 µM (active); in experiment [2] it was 16.6 µM (active); in experiment [3], 18.6 µM (active); in experiment [5] it was 18.6 µM (active); in experiment [6], 26.3 µM (active). In addition, in experiment [4], the Potency result was “inactive”.

Take `C[C@H](NC(=O)CCC(F)(F)F)C(=O)N[C@@H]1C(=O)N(CCO)c2ncccc2-c2ccccc21`: the Potency result in experiment [1], in experiment [2], in experiment [3], in experiment [4], in experiment [5] and in experiment [6] was “inactive” throughout.

As for `CN1CCN(Cc2ccc(Nc3ncc(Cl)c(Nc4ccccc4S(=O)(=O)N(C)C)n3)cc2)CC1`, the Potency in experiment [1] is 0.191 µM (active); in experiment [2], 0.0539 µM (active); in experiment [3] it was 0.108 µM (active); in experiment [4], 0.135 µM (active); in experiment [5] it was 0.152 µM (active); in experiment [6], 0.215 µM (active).

For `Nc1ncccc1-c1nc2ccc(-c3ccccc3)nc2n1-c1ccc(C2(N)CCC2)cc1`, the Potency in experiment [1] was 18.6 µM (active); in experiment [2], 11.8 µM (active); in experiment [3] it was 16.6 µM (active); in experiment [4], 16.6 µM (active); in experiment [5] it was 18.6 µM (active); in experiment [6], 29.5 µM (active).

Regarding `Cc1cc(C(=O)NOCCO)c(Nc2ccc(I)cc2F)n(C)c1=O`, the Potency was 0.0059 µM (active) in experiment [1], 0.0295 µM (active) in experiment [2] and 0.0468 µM (active) in experiment [3].
